An excerpt weighted towards active compounds, which were near 3.2% of everything screened.
Bim-Mcl-1: inhibitors of Bim peptide binding to Mcl-1, primary screen, biochemical, bead-based flow cytometry, multiplex. Induced myeloid leukemia cell differentiation protein Mcl-1 (Homo sapiens), Q07820. Bim peptide-Mcl-1 binding. inhibition, % at 10 µM. 0.1% of 190,000 active; in the data active means inhibition above about 40%
14-3-3 Bad inh: inhibitors of 14-3-3 zeta/Bad binding, primary screen, biochemical, TR-FRET, bovine 14-3-3 zeta. 14-3-3 protein zeta/delta (Bos taurus), P63103. TR-FRET 14-3-3zeta/Dy647-pBad peptide displacement, 1 h. inhibition, % at 21.7 µM. 0.71% of 220,000 active;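 active means inhibition above about 70%, limit read from the data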
Target sequence (P63103 whole entry, looked up): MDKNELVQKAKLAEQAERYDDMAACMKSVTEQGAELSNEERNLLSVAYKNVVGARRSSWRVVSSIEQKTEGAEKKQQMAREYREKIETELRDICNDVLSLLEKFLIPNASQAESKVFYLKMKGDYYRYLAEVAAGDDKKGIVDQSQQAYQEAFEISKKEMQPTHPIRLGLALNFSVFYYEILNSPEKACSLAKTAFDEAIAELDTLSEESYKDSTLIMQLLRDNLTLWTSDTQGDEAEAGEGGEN
Mcl1-Bid inh: Mcl-1/Bid binding inhibitors, primary screen, biochemical, TR-FRET, 1536-well; Induced myeloid leukemia cell differentiation protein Mcl-1 (Homo sapiens), Q07820; TR-FRET Mcl-1/Bid-Dy647 peptide binding; inhibition, % at 21.7 µM; 0.97% of 220,000 active; AID 1021, 2008;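 active means compounds that cut the binding signal by more than half at the single screening dose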;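 further: His-tagged Mcl-1 with europium anti-His antibody binding Bid BH3 peptide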
Mcl1-Noxa inh: Mcl-1/Noxa binding inhibitors, primary screen, biochemical, TR-FRET, 1536-well | Induced myeloid leukemia cell differentiation protein Mcl-1 (Homo sapiens), Q07820 | TR-FRET Mcl-1/Noxa peptide binding, 2 h | inhibition, % at 21.7 µM | 1.5% of 220,000 active;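 active means compounds that cut the protein-peptide binding signal by more than 50% relative to plate controls in a single-dose test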;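 further: His-tagged Mcl-1 with rhodamine Noxa BH3 peptide and terbium anti-His antibody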
NCF1 inh: p47phox/p22phox peptide binding inhibitors, primary screen, biochemical, uHTS, NADPH oxidase regulatory subunit. 0.53% of 220,000 active. fluorescence polarization, 2 h. inhibition, % at 24.7 µM. AID 1274, 2008. Neutrophil cytosol factor 1 (Homo sapiens), P14598;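 active means inhibition above about 30%, limit read from the data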
Target sequence (P14598 whole entry, looked up): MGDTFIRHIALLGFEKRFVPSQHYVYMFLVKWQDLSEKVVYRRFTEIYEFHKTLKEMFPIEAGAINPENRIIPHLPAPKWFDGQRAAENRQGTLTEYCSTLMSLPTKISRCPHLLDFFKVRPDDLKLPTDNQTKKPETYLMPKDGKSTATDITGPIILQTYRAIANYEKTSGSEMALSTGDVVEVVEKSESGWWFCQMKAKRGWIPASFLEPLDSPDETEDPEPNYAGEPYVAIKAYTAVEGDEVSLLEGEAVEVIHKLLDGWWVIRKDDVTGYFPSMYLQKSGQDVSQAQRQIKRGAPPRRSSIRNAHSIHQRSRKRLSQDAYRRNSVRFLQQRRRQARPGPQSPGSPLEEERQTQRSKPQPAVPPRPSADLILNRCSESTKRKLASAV
Of the large screens only hits and unclear results are named; the others gave an inactive call; [ ] = dose if it differs, or a comment.

COc1cc(CC2COC(c3ccc(O)c(OC)c3)C2COC(C)=O)ccc1O (centres undefined)	Mcl1-Noxa inh 70.2 (no result: Bim-Mcl-1)
O=C(N/N=C/c1ccc2cccnc2c1)c1nc2ccccc2c(=O)[nH]1	none (no result: Bim-Mcl-1)
CCN(CC)Cc1cc(O)c(CN(CC)CC)cc1O	Mcl1-Noxa inh 98, NCF1 inh 46
O=[N+]([O-])c1ccc(O)c(/C=N/NC(=S)Nc2ccc(Cl)cc2Cl)c1	none (no result: Bim-Mcl-1)
CC12CCC(C(=O)N/N=C/c3ccc(O)cc3)(OC1=O)C2(C)C (centres undefined)	none (no result: Bim-Mcl-1)
CCCC(=O)c1c[nH]c(C(=O)NCc2cccnc2)c1	none
COc1cc(/C=N/NC(=O)C(=O)/C=C2\NC(C)(C)Cc3ccccc32)ccc1O	none (no result: Bim-Mcl-1)
CCn1c(SCC(=O)N/N=C/C=C/c2ccco2)nnc1-c1ccc(OC)cc1	14-3-3 Bad inh 80.1[fluorescence artefact?]
COc1ccc(-c2nnn(CC(=O)N(CC3CCCO3)C(C(=O)NC(C)(C)C)c3ccco3)n2)cc1OC (centres undefined)	none
Cc1nn(Cc2c(Cl)cccc2Cl)c(Cl)c1/C=N/NC(=O)c1cccnc1	none
CCOc1ccc(NC(=O)COC(=O)C23CC4CC(CC(C4)C2)C3)c([N+](=O)[O-])c1	none
CCn1nc([N+](=O)[O-])c2c(-c3nc4ccccc4o3)c(N)n(CCCOC)c2c1=O	Mcl1-Noxa inh 52
CCN1CCN(C(CNS(=O)(=O)c2cccs2)c2cccnc2)CC1 (centres undefined)	none (no result: Bim-Mcl-1)
N#Cc1cc(NC(=O)c2ccc(F)cc2)c(=O)n2c1[nH]c1ccccc12	Mcl1-Noxa inh 60.8
CCOC(=O)C[n+]1c(C)sc2ccc(OC)cc21	14-3-3 Bad inh 80, Mcl1-Noxa inh 54
CCCCOc1ccc(NC(=O)CN2CCN(C(=O)OCC)CC2)cc1	none
COc1ccc2c(c1)cc(C(=O)O)n2C	none
Cc1nn(Cc2ccccc2)c(C)c1N	none
CCOC(=O)C1CCN(Cc2ccccc2C)CC1	none
CCCn1nnc(NC(=S)NC(=O)/C=C/c2ccco2)n1	none (no result: Bim-Mcl-1)
Cn1nc(-c2ccccc2)c(CSc2ccccc2Cl)c1Cl	NCF1 inh 34
CC(C)NC(=O)c1sc2nc(-c3cccs3)cc(-c3cccs3)c2c1N	Mcl1-Noxa inh 52
CCOc1cc(/C=N\Nc2nc(-c3ccc(C)cc3)c(NC(C)=O)s2)ccc1O	Mcl1-Noxa inh 66.8 (no result: Bim-Mcl-1)
CCN(CC)S(=O)(=O)c1cc([N+](=O)[O-])ccc1N=Nc1c(O)[nH]c2ccccc12	Mcl1-Bid inh 51
O=c1cc(-c2ccccc2)nc2cc(-c3ccco3)[nH]n12	none (no result: Bim-Mcl-1)
NC(=O)c1sc2nnc(-c3ccccc3)c(-c3ccccc3)c2c1N	none (no result: Bim-Mcl-1)
CCCCN(C(=O)Cc1cccs1)c1nnc(-c2cccnc2)s1	14-3-3 Bad inh 70.7
Cc1ccc(C2C(C#N)=C(N)SC(N)=C2C#N)o1	Mcl1-Noxa inh 84.1
c1cncc(-c2nc(-c3ccco3)cs2)c1	14-3-3 Bad inh 73
COc1ccc(OC)c(/C=C/C(=O)N(C)CC(=O)Nc2cc(C)ccc2C)c1	none
CC1(C)Oc2ccc3ccc(=O)oc3c2C[C@H]1O	Mcl1-Bid inh 83.1 (no result: Bim-Mcl-1)
CC1Cc2ccccc2N1S(=O)(=O)c1cccc(C(=O)NCCCn2ccnc2)c1 (centres undefined)	none
Cc1ccccc1-c1nc(CS(=O)(=O)CC(=O)NCCN2CCOCC2)c(C)o1	NCF1 inh 69
Cc1ccc(S(=O)(=O)C(CCC(=O)N2CCOCC2)S(=O)(=O)c2ccc(C)cc2)cc1	Mcl1-Noxa inh 99.8
Cc1ccc(NC(=O)Nc2sc(=S)n(C)c2C)cc1	Mcl1-Noxa inh 54
Cc1ccc(S(=O)(=O)N(C)CC(=O)OCC(=O)c2c(N)n(C)c(=O)n(C)c2=O)cc1	none
Cc1ccc(-c2cc(C(=O)Nc3ccc(S(=O)(=O)Nc4ncccn4)cc3)[nH]n2)c(O)c1C	Mcl1-Noxa inh 56.5 (no result: Bim-Mcl-1)
CCOC(=O)COc1cc(N2C(=O)CSCC2=O)c(Cl)cc1Cl	none
O=C1/C(=C/c2ccc(N3CCOCC3)o2)SC(=Nc2ccccc2)N1CCc1c[nH]c2ccccc12	none
COc1ccc(/C=N/NC(=O)c2cccnc2)cc1COc1ccc([N+](=O)[O-])cc1	none (no result: Bim-Mcl-1)
O=[N+]([O-])c1ccc(/C=N/NC(=S)Nc2ccc(Cl)cc2Cl)s1	Mcl1-Bid inh 80, Mcl1-Noxa inh 87 (no result: Bim-Mcl-1)
Cc1ccc(Nc2nnc(SC/C(O)=C(\C#N)c3nc4ccccc4[nH]3)s2)c(C)c1	Mcl1-Noxa inh 69.5
O=C(CNC(=S)N(Cc1ccccc1)Cc1cccnc1)NCCN1CCOCC1	none
COc1cccc(C(=O)NC(=S)Nc2ccc3oc(=O)ccc3c2)c1	NCF1 inh 37.3
Cc1ccc(-c2csc(NC(=O)c3ccno3)n2)cc1	Mcl1-Noxa inh 56
CCN(c1ccc(NC(=O)c2ccc(Cl)nc2)cc1)C(C)C	Mcl1-Noxa inh 79
O=C(COC(=O)c1c2c(nc3ccccc13)CCCCC2)c1ccc(Cl)s1	none
CCn1[nH]c(=O)c(=Nc2c(C)n(C)n(-c3ccccc3)c2=O)cc1-c1ccc(Cl)cc1	14-3-3 Bad inh 91.3[fluorescence artefact?]
N#Cc1c(-c2ccco2)cc(-c2cccnc2)nc1N	Mcl1-Noxa inh 62
CC(CCC(=O)Nc1nncs1)C(=O)O (centres undefined)	Mcl1-Bid inh 86
Cc1c(Cc2ccccc2)sc(NC(=O)/C=C/c2cccc3ccccc23)c1C(N)=O	Mcl1-Noxa inh 58.7
CC12CCC(C(=O)NCCCN3CCOCC3)(C(Br)C1=O)C2(C)C (centres undefined)	none (no result: Bim-Mcl-1)
O=c1c2ccccc2sc2nc(C3CCCCC3)n(Cc3ccco3)c(=O)c12	14-3-3 Bad inh 73.4, Mcl1-Bid inh 66.7
CCOc1cc(/C=N/NC(=O)C(=O)NCCCOC(C)C)cc(Br)c1O	Mcl1-Noxa inh 56
COc1cc(/C=N\Nc2nc(-c3ccc(C)cc3)c(NC(C)=O)s2)ccc1O	Mcl1-Noxa inh 83.3 (no result: Bim-Mcl-1)
Cn1c(O)c(C2=c3ccccc3=NC2=O)[nH]c1=S	none
CC1CCCCN1CC(=O)Nc1ccccc1Sc1ccccc1 (centres undefined)	none
O=C(NC1CCCC1)c1csc2c1CCCC2	Mcl1-Bid inh 100
COC(=O)Nc1ccc(S(=O)(=O)N2CCCC(C(=O)NC3CCS(=O)(=O)C3)C2)cc1 (centres undefined)	none
COc1cc(NC(=O)c2ccccc2)c(OC)cc1NC(C)=O	none
CC1CCc2sc(C(=O)N/N=C/c3ccc(O)cc3)cc2C1 (centres undefined)	none (no result: Bim-Mcl-1)
Oc1ccc(N2CCN(C(=S)NCCc3ccccc3)CC2)cc1	NCF1 inh 95
O=C(O)C1C(=O)NCC1c1ccccc1 (centres undefined)	none
Nc1nn2c(-c3ccccc3)cc(=O)[nH]c2c1N=Nc1ccc(Br)cc1	Mcl1-Noxa inh 92
C/C(CC(=O)Nc1cccc2c1CCCC2)=N\NC=O	none
Cc1cc(C(=O)Cn2nc(C(=O)O)c3ccccc3c2=O)c(C)n1-c1ccc(F)cc1	none
Cc1ccc(Nc2nc(CSc3nnc(-c4ccc(F)cc4)n3C)cs2)cc1	none

Screening data deposited in PubChem BioAssay by several laboratories.
